Measurements as given in PubChem BioAssay AID1259412 (Laboratorio de Genomica e Expressao (LGE), UNICAMP, 2018).

assay: AOX inhibitors, oxygen consumption, profiling panel (AID 1259412); details: AOX-dependent respiration, O2 uptake; measured here: growth, AOX-dependent treatment condition; at 500 µM; stronger effect = lower value;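 note: growth monitored over 72 h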

Structure (SMILES) | growth (% of control)
COc1cc(NC(=O)c2cccc(F)c2)cc(OC)c1OC | 92.8%
O=C(Nc1cccc(OCc2ccccc2)c1)c1cccc(Br)c1 | 90.8%
O=C(Nc1cccc(F)c1)c1ccccc1 | 83%
Cc1cccc(C(=O)Nc2cccc(I)c2)c1 | 61.9%
O=C(NCc1ccc2c(c1)OCO2)c1cccc(F)c1 | 39.8%
N#Cc1cccc(C(=O)Nc2ccccc2)c1 | 58.9%
COc1cccc(C(=O)Nc2cccc(OCc3ccccc3)c2)c1 | 105%
N#Cc1cccc(C(=O)Nc2cccc(OCc3ccccc3)c2)c1 | 108%
COc1cc(NC(=O)c2cccc(C)c2)cc(OC)c1OC | 85.5%
O=C(Nc1ccccc1)c1cccc(F)c1 | 73.9%
O=C(Nc1ccccc1)c1ccccc1 | 69.8%
O=C(Nc1cccc(F)c1)c1cccc(F)c1 | 23%
COc1cccc(C(=O)Nc2cccc([N+](=O)[O-])c2)c1 | 63.7%
COc1cc(NC(=O)c2cccc(Cl)c2)cc(OC)c1OC | 82.2%
O=C(Nc1cccc([N+](=O)[O-])c1)c1cccc(Br)c1 | 74.5%
Cc1cccc(C(=O)Nc2cccc(OCc3ccccc3)c2)c1 | 93.7%
COc1cccc(C(=O)Nc2ccc(N3CCOCC3)cc2)c1 | 86.1%
N#Cc1cccc(C(=O)Nc2cccc(I)c2)c1 | 103%
O=C(Nc1cccc(I)c1)c1cccc(Cl)c1 | 63.1%
O=C(Nc1cccc(I)c1)c1cccc(Br)c1 | 88.2%

Structure (SMILES) | growth (% of control)
O=C(Nc1cccc(I)c1)c1ccccc1I | 112%
N#Cc1cccc(C(=O)Nc2cccc(F)c2)c1 | 55.1%
Cc1cccc(C(=O)NCc2ccc3c(c2)OCO3)c1 | 41.6%
Cc1cccc(C(=O)Nc2ccc(N3CCOCC3)cc2)c1 | 91%
O=C(Nc1cccc(OCc2ccccc2)c1)c1cccc(Cl)c1 | 95.6%
CCN(CC)CCNC(=O)c1ccccc1 | 92.5%
N#Cc1cccc(C(=O)Nc2cccc(Br)c2)c1 | 62.4%
COc1cccc(C(=O)Nc2cccc(F)c2)c1 | 7.84%
O=C(Nc1cccc(Cl)c1)c1ccccc1 | 46.9%
O=C(NCc1ccc2c(c1)OCO2)c1cccc(Cl)c1 | 55.3%
O=C(Nc1cccc([N+](=O)[O-])c1)c1cccc(F)c1 | 91.1%
O=C(Nc1cccc(OCc2ccccc2)c1)c1cccc(F)c1 | 86%
N#Cc1cccc(C(=O)Nc2ccccc2C(N)=O)c1 | 99.3%
O=C(Nc1ccccc1)c1cccc(Br)c1 | 75%
O=C(Nc1cccc(Br)c1)c1ccccc1I | 57.8%
Nc1cccc(S(=O)(=O)c2cccc(NC(=O)c3ccccc3)c2)c1 | 93.3%
O=C(Nc1ccc(N2CCOCC2)cc1)c1cccc(F)c1 | 94.7%
O=C(Nc1ccc(N2CCOCC2)cc1)c1ccccc1I | 86.7%
COc1cc(NC(=O)c2ccccc2)cc(OC)c1OC | 84.6%
